# Experiments:
# Assay in all cases: PBM binding z-score (relative to random genomic background probes); higher = stronger binding; sequences stand for … in GC…GCGATTGACAGCGTAGAATGAAGG
# [1] = test system: PPARg:RXRa DBDmut IVT, anti-RXR (DBD mutation: RXRa K156A/R161A, NR concentration 270 nM, RXRa partner concentration 90 nM)
# Summary of the method: (§1)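 Antibodies against each partner of ligand-free nuclear receptor dimers (one per run) detected binding on custom Agilent 4×180K protein-binding microarrays after 1 h incubation. The double-stranded probes had 34-nt variable regions carrying direct-repeat seeds, single-nucleotide variants, half-site ablations and random human genomic background sequences. Binding z-scores, from regression-normalized fluorescence, use the random background probes as reference.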
# [2] = test system: PPARg:RXRa IVT, anti-PPARg (NR concentration 270 nM, RXRa partner concentration 90 nM)
# Summary of the method: as §1
# [3] = test system: PPARg DBDmut:RXRa IVT, anti-PPARg (DBD mutation: PPARg1 K132A/R137A, NR concentration 270 nM, RXRa partner concentration 90 nM)
# Summary of the method: as §1
# [4] = test system: PPARg DBDmut IVT, anti-PPARg (DBD mutation: PPARg1 K132A/R137A, NR concentration 270 nM)
# Summary of the method: as §1
# [5] = test system: PPARg homodimer (NR concentration 180 nM)
# Summary of the method: as §1
# [6] = test system: PXR:RXRa (NR concentration 270 nM, RXRa partner concentration 90 nM)
# Summary of the method: as §1
# [7] = test system: PXR homodimer (NR concentration 270 nM)
# Summary of the method: as §1
# [8] = test system: RARa:RXR (NR concentration 270 nM, RXRa partner concentration 90 nM)
# Summary of the method: as §1
# [9] = test system: RARa homodimer (NR concentration 270 nM)
# Summary of the method: as §1
# [10] = test system: RARb:RXRa (NR concentration 270 nM, RXRa partner concentration 90 nM)
# Summary of the method: as §1
Sequence,PBM binding z-score [1],PBM binding z-score [2],PBM binding z-score [3],PBM binding z-score [4],PBM binding z-score [5],PBM binding z-score [6],PBM binding z-score [7],PBM binding z-score [8],PBM binding z-score [9],PBM binding z-score [10]
TCTAGTTGCTCACGGAGGTCACACACGACGGGTA,1.58,2.24,0.833,0.565,2.53,4,0.832,4.2,0.559,3.25
TCGTATAGGTAAACAGGTGAAAGTCCGTAAGTTA,2.73,2.33,0.663,0.619,1.46,0.831,0.735,1.22,1.47,0.797
TGAATGAGTTTATAAGATCAGGGAACGTTGCAAA,-0.937,-0.179,0.631,0.748,0.106,0.215,0.318,0.174,0.105,-0.00933
CAAACTAGGACACGAAAGGTCAAAGTCGAATGAC,6.64,6.94,2.48,3.31,4.51,5.64,1.78,6.19,3.15,4.52
TTACCAAGGAGAAAGGTCGTTGATGCACGCCTTG,0.0947,0.908,0.246,0.131,0.653,1.82,-0.00641,2.12,-0.114,1.5
CCTACTGGGCCAGGGTCATTGATCAGTCAAAGCA,1.49,3.62,-1.03,-0.896,0.994,3.06,0.381,3.61,-0.641,2.51
GCTTGTGGATCAAGGTTAAGAAAGACTAAGCTAA,0.991,1.19,-0.0361,0.0112,0.339,0.429,-0.166,0.735,-0.249,0.702
TGAATGAGGTTATAAGATCAGGGCACGTTGCAAA,1.2,2.64,0.65,0.308,0.364,1.19,-0.152,1.77,0.42,1.48
AGAATGAGGTTAAGATCAGGGTAACAGAATACAT,3.19,3.28,1.74,0.532,1.13,1.73,0.602,2.85,0.262,2.08
CCTAGTTGGTTAGGAGGTCACACACCGGATATGA,1.46,3.63,0.832,1.05,4.26,4.03,1.84,4.45,1.79,3.42
TTACCAAGGTGAGCTGAGGCCGTTGATCCAACTC,0.88,1.24,-0.955,-0.387,-0.831,2.17,-0.968,1.15,-1.4,1.09
TCGAGTCGGTTAGGGGCATTCAGAATGGCGTCGA,0.464,-0.15,-1.37,-1.74,-0.435,0.545,-0.165,0.325,-1.4,0.501
TCATATAGGTAACAGGTGAAAGTCGGTGTGGTAA,5.02,4.81,0.985,1.02,1.4,0.896,0.535,0.876,1.18,1
GCTAGAAGGCCATTTGGGTCACTCAATGACGGGC,1.13,1.97,-0.158,-0.532,0.149,1.19,1.2,1.08,-0.572,2.2
TCTTGTAGTTCAGCAGGTTAAGAAAGCTGGCCAA,1.37,0.541,-0.927,0.25,0.434,0.887,0.352,1.18,0.277,1.76
GTACCAAGGTGAATAGGTCTTTGATGAGTAGGCG,2.18,2.5,0.818,0.145,0.986,0.0831,0.119,0.721,0.436,1.36
TCATAAAGGTAAATGCTAGGTGAAAGTCCGATCT,3.32,1.59,0.692,0.518,1.01,0.647,0.218,1.36,0.932,1.04
CGTCCAAGGTCAATGCCAGGTCAGTGAAAGCATT,2.99,3.63,0.209,-0.326,7.26,5.48,2.85,6.58,1.59,5.39
ACTATTAGTTGAGACGAGGGCAACAGATAGGTTG,0.565,0.556,0.565,1.23,0.704,1.13,0.384,0.971,0.692,0.75
TGGATGAGGTTATAAGATCAGGGAACGTTGCAAA,-0.0803,0.649,0.558,0.341,0.81,0.986,0.518,1.34,0.465,1.25
CCGACTGGGGCAAAGGTTACCAAACTCAGTACGA,4.42,6.14,-0.923,-0.533,1.38,2.51,-0.494,4.11,0.0196,2.52
TCGAGGAGGTTACCAATGGGGCATTCAGCTTTCT,1.15,1,-0.386,-0.775,0.8,1.05,-0.411,1.43,-0.136,1.67
TCATATAGGTAAAGATGAAAGTCGAACGATATGA,3.2,1.97,1.28,0.63,-1.18,-0.0573,-0.0684,0.268,0.0923,0.318
TCATATAGTTAAACAGGTGAAAGTCCGTAAGTTA,2.65,1.54,1.36,1.6,1.34,0.848,0.543,1.2,1.91,0.698

Sequence,PBM binding z-score [1],PBM binding z-score [2],PBM binding z-score [3],PBM binding z-score [4],PBM binding z-score [5],PBM binding z-score [6],PBM binding z-score [7],PBM binding z-score [8],PBM binding z-score [9],PBM binding z-score [10]
CGTCCAATGTCAGAGAGGTCAGTGAATGCCGAGT,0.575,1.22,-0.469,-0.584,3.15,3.48,2.28,3.16,1.47,3.42
CCTACTGGGCCACGAAAGGTCATTGAATCAGTGA,5.88,5.52,0.0728,-0.421,2.53,5.09,1.26,5.07,0.674,4.03
ATATGTAGGTTACATCAGGGTCATTCAGGCTATG,7.19,7.69,2.46,2.26,2.46,4.24,2.65,4.06,1.01,2.77
CCTTATGGGTCACGAGGTTATAGCACGACGAGCG,6.86,7.13,2.07,2.59,3.76,3.9,0.436,5.4,0.87,4.43
CGTCCAAGGTCAATGGTAGGTCAGTGAAAGCATT,3.32,3.95,-0.0725,-0.844,5.44,4.84,1.79,5.88,1.16,5.37
TAGCCTAGGTTATTCAGGGGCCAGTATAGAAAGC,0.707,0.703,0.674,-0.312,-0.0619,0.0716,-0.463,0.719,-0.306,1.13
CGAACTAGGTCATTGATAGGACAGTGAATAGTAA,7.92,8.26,4.2,1.01,1.71,1.43,0.351,1.93,0.346,3.4
GCTCGGAGCACAAGGTCAGAGCTTTGTCCGTAGA,0.516,0.181,-1.55,-1.25,0.0109,1.7,-0.525,1.75,-1.06,2.63
ATACCAAGGTGATTGTGAGGTCGTTGATACTAAC,0.693,1.27,0.771,0.654,1.27,3.13,2.05,2.22,0.72,1.41
AGTCAAAGTTCATCTAGGTAAGGTAAGATATGCT,0.598,3.32,1.53,0.676,3.1,5.24,5.75,3.9,1.68,4.91
GCTTACGGGTCAAAGGTTATAGGATGAATAGAAT,4.59,5.81,2.01,1.61,3.34,6.34,0.559,8.36,1.33,4.59
CCTACTGGGCCATCTGGTCATTGATATCAACGTT,3.95,4.15,0.821,0.613,0.5,-0.397,-0.43,-0.692,0.0969,0.606
CGTCCAAGGTCAGCAGGTCAGTGGAAGCGACGTG,2.83,3.58,-0.161,-0.183,2.96,3.57,0.377,4.3,0.462,5.23
TAGCCTAGGTCATGCGGGCCGGTATAGTGTCGGC,1.61,2.8,-0.135,-0.829,1.05,1.04,-0.496,2.14,-0.545,3.61
TGACTGAGGTTATAAGATCAGGGAACGTTGCAAA,-0.568,0.535,-0.045,-0.27,0.479,0.649,-0.0741,1.25,-0.694,1.15
GGAACGAGGGCATTCGACTTGATAGCATGGCGAT,2.67,2.21,0.442,0.0396,-0.0413,0.499,0.283,-0.119,-0.012,1.6
TCGTATAGGTAATACAGGTGAAAGTCGGCATCTA,2.32,2.24,0.787,1.03,0.975,0.742,0.293,0.746,1.16,0.691
AGAATGAGGTTATACGTGGATCAGGGAAGAAAGT,3.62,2.12,1.26,0.938,1.69,1.17,0.993,1.89,0.612,1.55
CCGAGTAGGTTATGGGGCATTCATGCAACGGTGA,3.37,3.49,-0.836,0.00847,0.908,0.114,-0.204,0.175,0.24,0.981
CGAACGAGGGCACGAGTTGATAGCAAATGCCGAT,3.89,3.93,0.0277,-0.0688,-0.0293,0.738,0.271,1.12,-0.123,2.6
GCTAGCAGCCCATTTGGGTCACTCAATGACGGGC,-0.167,0.995,-0.831,-1.56,-0.798,-0.106,-0.918,0.359,-1.15,0.893
ATACCATGGTGATCGTGAGGTCGTTGATACTAAC,-0.0684,0.0915,-0.0138,0.737,0.319,1.75,1.17,1.27,-0.088,0.235
TTACCAAGGTGAAAGGTCGCTGATGCACGCCTTG,2.44,5.19,0.53,0.614,1.28,3.66,-0.522,5.46,0.386,3.12
CGAACTAGGTCATTGTCAGGACAGTGAATAGTAA,8.22,8.47,5.17,6.24,3.98,1.84,0.47,2.49,0.423,3.48

# From the supplement of paper PMC6555819
